Bioassay records deposited in PubChem BioAssay by National Center for Advancing Translational Sciences (NCATS).
Compounds with a hit are over-represented: about 10% of the library has one in this group of screens.
RORg inh = blocks mouse ROR gamma transcriptional activity | P51450 | Drosophila S2 Gal4-RORgamma UAS-luciferase reporter, 20 h | Potency, µM (highest dose often 53.6 µM), without a hit: top-dose activity change, negative = inhibition, most hits filed as inhibitors | actives 5.4% (n = 310,000) | AID 2551; further: on the % scale 0 is the no-effect control and ±100 the full control effect; nearly all actives have a fitted effect of over 60% in size
Target sequence (P51450 whole entry, looked up, the tested form may be a part): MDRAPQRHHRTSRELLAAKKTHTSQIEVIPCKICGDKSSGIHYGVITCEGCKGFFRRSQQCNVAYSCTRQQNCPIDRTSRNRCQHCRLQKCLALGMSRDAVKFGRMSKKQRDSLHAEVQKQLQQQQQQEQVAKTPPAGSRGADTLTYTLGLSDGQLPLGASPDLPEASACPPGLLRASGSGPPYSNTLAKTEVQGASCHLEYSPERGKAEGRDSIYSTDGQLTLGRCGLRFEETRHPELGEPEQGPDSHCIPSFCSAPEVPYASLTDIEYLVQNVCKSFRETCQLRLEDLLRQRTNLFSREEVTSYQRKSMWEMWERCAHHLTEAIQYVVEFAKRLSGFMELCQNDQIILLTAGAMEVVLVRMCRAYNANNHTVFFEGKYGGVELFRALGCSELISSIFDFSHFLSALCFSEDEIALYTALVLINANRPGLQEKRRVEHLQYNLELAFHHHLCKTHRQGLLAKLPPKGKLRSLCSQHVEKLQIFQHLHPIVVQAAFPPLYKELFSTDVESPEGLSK
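Luminescence from a UAS-regulated Photinus luciferase reporter in stably transfected Drosophila Schneider cells is measured; decreased signal marks ROR gamma inhibition. Fusion expression is induced by 700 uM copper sulfate for 20 hr.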
Gal4-VP16 FLuc = counter-screen for ROR gamma inhibitors: Gal4-VP16 reporter | Drosophila S2 Gal4-VP16 UAS-luciferase, luminescence, 20 h | Potency, µM (series often up to 53.6 µM), for inactives: at the top dose activity, negative = inhibition, usual class: inhibitors | actives 3.5% (n = 310,000) | AID 2546;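 further: Gal4-VP16 expression switched on by copper sulfate through the metallothionein promoter; on the % scale 0 is the no-effect control and ±100 the full control effect; nearly all actives have a fitted effect of over 50% in size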
KB-3-1 tox = kills parental KB-3-1 adenocarcinoma cells; KB-3-1 viability, CellTiter-Glo ATP luminescence, 72 h; Potency, µM (top dose mostly 46.1 µM), actives largely listed as cytotoxic; actives 1.4% (n = 400,000); AID 1347075; further: on the % scale 0 is the no-effect control and ±100 the full control effect; nearly all actives have a fitted effect of over 60% in size
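Cytotoxicity measured as CellTiter-Glo luminescence after 72 h at 37 C. Compound titrations were pinned onto drug-naive KB-3-1 parental adenocarcinoma cells grown in DMEM with 10% FBS, and normalized data fitted to concentration-response curves.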
KB-V1 MDR tox = kills drug-selected multidrug resistant KB-V1 cells; Potency, µM (titrated, usually from 46.1 µM), usual class: cytotoxic; KB-V1 MDR cells viability, CellTiter-Glo, 72 h; actives 3.4% (n = 400,000); AID 1347076; further: on the % scale 0 is the no-effect control and ±100 the full control effect; nearly all actives have a fitted effect of over 60% in size
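KB-V1 cells (P-gp-expressing MDR subline of KB-3-1) in phenol-red-free DMEM with 10% FBS were exposed to library compounds over a concentration series for 72 h at 37 degrees C. Viability read by CellTiter-Glo luminescence; concentration-effect curves fitted after normalization.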
MCF10A rereplic = induces DNA re-replication in MCF 10a normal breast cells; MCF 10A DNA re-replication, Hoechst nuclear intensity, 48 h; Potency, µM (titrated, usually from 46.1 µM), for inactives: at the highest dose activity, positive = re-replication, usual class: activators; actives 2.9% (n = 350,000); AID 624296; further: % of control where 0% means no effect; nearly all actives have a fitted effect of over 50% in size
SW480 rerep = induces DNA re-replication in SW480 colon adenocarcinoma cells; SW480 DNA re-replication, Hoechst DNA content imaging, 48 h; Potency, µM (series often up to 46.1 µM), for the others: top-dose re-replication activation, usual class: activators; actives 1.8% (n = 340,000); AID 624297; further: % of control where 0% means no effect; nearly all actives have a fitted effect of over 55% in size
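Compounds, transferred as 23 nL by pin tool, were incubated with cells for 48 hr; DNA content per nucleus was then quantified by Hoechst staining and fluorescence plate imaging.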
Starred values were filed as active, the others as inactive; i = inactive; ? = inconclusive; . = no result shown; ! = not confirmed by another sample; [ ] = remark or other dose. The call rests on the fitted dose curve; in most records, active means well fitted curve in the direction sought with a large enough effect; inconclusive means small, poorly fitted or top-dose-only effect, or another doubt; inactive means no such curve, though single readings can be large; an effect the other way counts as inactive or inconclusive. Potency means the concentration at half of the fitted maximal effect.

SMILES	RORg inh	Gal4-VP16 FLuc	KB-3-1 tox	KB-V1 MDR tox	MCF10A rereplic	SW480 rerep
COc1ccc(/C=C2\CC/C(=C\c3ccc(OC)c(OC)c3)C2=O)cc1OC	2.24µM*	15.8µM*	18.4µM*	?	?	?
NC(=S)N/N=C/c1ccc(C(F)(F)F)cc1	5.01µM*	5.62µM*	23.1µM*	5.8µM*	?	.
C/C(=N\NC(=O)CSc1nc2ccccc2o1)c1cccc(O)c1	17.9%	-4.7%	i	i	1.8%	-15.9%
Cc1ccc(S(=O)(=O)Nc2ccccc2/C=N/c2nc3ccccc3n2C(C)C)cc1	-16.4%	?	i	i	20.6µM*	8.1%
ON=C1CCCCC1	28.0%	-1.2%	.	.	.	.
O=C(Nc1nccs1)c1ccc(COc2ccc(F)cc2)o1	?	?	i	i	2.91µM*	-6.0%
CCc1nn(CC(=O)NCCOC)c(=O)c2cc3cc(F)ccc3n12	.	.	i	i	.	.
O=S(=O)(Nc1ccc(-n2cccc2)cc1)c1ccc(Cl)cc1Cl	20µM*	14.1µM*	i	i	?	-2.3%
Cn1nnc(NC(=S)NC(=O)c2ccco2)n1	?	10µM*	i	i	-3.0%	-35.4%
COCCNC(=O)CSc1nc(-c2ccccc2)c(-c2ccccc2)o1	-6.1%	-12.2%	i	?	1.3%	-8.1%
COc1ccc(-c2cn3nc(N4CCC(C(=O)Nc5cccc(OC)c5)CC4)sc3n2)cc1	.	.	i	i	.	.
S=c1[nH]nc(-c2ccc(Br)cc2)n1Cc1ccccc1	2.24µM*	5.62µM*	i	i	-0.9%	-11.6%
CC(C)(C)c1ccc(-c2cc(-c3ccccc3O)[nH]n2)cc1	?	7.08µM*	?	?	9.2µM*	?
CS(=O)(=O)c1ccc(C(=O)OCC(=O)NCC2CCCO2)cc1[N+](=O)[O-] (centres undefined)	.	.	i	i	.	.
COc1cccc(C(=O)NNC(=O)C(=O)Nc2ccc(C)cc2)c1	3.7%	16.4%	i	?	6.7%	-0.8%
Cc1ccc(NC(=S)Nc2cc(C(=O)O)ccc2N2CC3CC(C2)c2cccc(=O)n2C3)cc1C (centres undefined)	5.01µM*	20µM*	i	i	?	?
CCc1ccc(NC(=O)CCn2nc(-c3ccccc3OC)c3c(C)cc(C)nc32)cc1	.	.	i	i	.	.
Cn1ncc(Br)c1C(=O)NC(=S)N1CCN(c2ccccn2)CC1	6.31µM*	11.2µM*	i	?	16.1%	-2.1%
C=C1c2cccc(O)c2C(O)=C2C(=O)[C@@]3(O)C(O)=C(C(N)=O)C(=O)[C@@H](N(C)C)[C@@H]3[C@@H](O)[C@H]12	19.9%[2.98 µM]	-6.2%[17 µM]	.	.	-1.6%[20.6 µM]	?
O=C(Nc1cccc(F)c1)c1ccc2oc(=O)n(Cc3ccccc3)c2c1	.	.	i	i	.	.
CCCCN(CCCC)S(=O)(=O)c1ccc(NC(=O)Cc2cccs2)cc1	0.6%	-11.6%	i	5.17µM*	23.9%	-2.2%
CC1(c2ccc3ccccc3c2)NC(=O)N(CC(=O)N2CCN(Cc3ccc(C#N)cc3)CC2)C1=O (centres undefined)	.	.	i	?	9.3%	?
Oc1ccc(Cl)cc1-c1cc(-c2ccco2)[nH]n1	3.55µM*	12.6µM*	i	?	?	?
CC(CNC(=O)Cc1ccc(NC(=O)N2CCSc3ncccc32)cc1)c1ccccc1 (centres undefined)	.	.	i	i	.	.
CC(C)(C)c1nnc(NC(=O)C2CCN(C(=O)c3ccccc3)CC2)s1	.	.	i	i	.	.
SMILES	RORg inh	Gal4-VP16 FLuc	KB-3-1 tox	KB-V1 MDR tox	MCF10A rereplic	SW480 rerep
CC(C)Oc1cccc(-c2cc(C(=O)NN3CCOCC3)c3ccccc3n2)c1	9.9%	-0.9%	i	i	?	0.8%
COc1ccc(CCNC(=O)CSc2nc(-c3ccc(F)cc3)cc(C(F)(F)F)n2)cc1OC	.	.	i	i	.	.
CC(/C=N/N1CCN(c2ccccn2)CC1)=C\c1ccccc1	-3.9%	-0.6%	i	20.6µM*	13.0%	0.9%
S=c1[nH]nc(-c2ccco2)n1/N=C/c1cccc(Cl)c1	14.1µM*	-16.1%	i	i	7.7%	-6.4%
O=C(NC(=S)Nc1ccccc1)c1cccs1	5.01µM*	8.91µM*	i	i	?	-2.0%
O=c1c2ccccc2ncn1CCCOc1ccccc1[N+](=O)[O-]	13.2%	16.5%	i	i	29.1%	-5.4%
Cc1nn(C)c2c1c(C(F)(F)F)cc(=O)n2CC(=O)Nc1ccc(F)cc1F	.	.	i	i	.	.
CCc1ccc(NC(=O)CSc2nnc(-c3n[nH]c4ccccc34)n2-c2ccccc2)cc1	-16.0%	-24.0%	i	i	?	1.6%
CC1=C(C(=O)Nc2ccccc2C(F)(F)F)C(c2ccc(C)s2)NC(=S)N1 (centres undefined)	?	-9.3%	i	i	2.9%	1.0%
O=C(/C=C\N1CCOCC1)c1ccc(Br)cc1	2.6%	-5.3%	i	i	5.8µM*	1.9%
CC1=C(/C=C/C(C)=C/C=C/C(C)=C/C(=O)Nc2ccc(O)cc2)C(C)(C)CCC1	4.47µM*!	5.01µM*!	?	?	-42.9%	?
CCN(CC)c1ccc(NC(=O)Nc2cccc(C(C)=O)c2)cc1	7.94µM*	?	i	i	8.5%	?
COc1cc(OC)nc(Oc2cc(/C=N/O)ccc2OC)n1	?	5.2%	?	?	?	11.6µM*
Cc1nnc(SCc2cc(=O)oc3cc(O)ccc23)n1Cc1ccccc1	-2.3%	-3.4%	i	i	-0.5%	-5.4%
CSc1ncc(C(=O)NCc2ccc(Cl)cc2)c(C(F)(F)F)n1	.	.	i	i	.	.
COc1cc(/C=C2\CC/C(=C\c3ccc(OCCO)c(OC)c3)C2=O)ccc1OCCO	47.8%	-18.5%	i	i	?	-1.2%
O=C(NC(=S)NNC(=O)c1ccco1)c1ccc(F)cc1	11.2µM*	?	i	i	-2.2%	-5.5%
CCn1c(Cc2ccc(OC)cc2)nc2ccccc21	11.2µM*	35.5µM*	i	?	23.1%	2.5%
